Assay results taken from PubChem BioAssay (NCI).
Where “and” joins values, the source holds several entries; their conditions need not be identical. Identical values can stand only once. The panel holds about 83,000 compounds, 20% with a hit somewhere; the sample as a whole holds those more often.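 How to read the values: 0–100, growth inhibition (40 = 60% inhibited); 0, no net growth; -100 to 0, cell death (-40 = 40% of starting cells died; -100 = all dead).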 Calls of active or inactive are those of the source. The calls were made as follows: active = growth percent below 10; inactive = the rest.

Key:
Experiment in all cases: NCI-60 one-dose screen, 48 h (100 = growth as untreated, 0 = no growth, -100 = all killed)
Settings in all cases: 10 µM unless noted
[1] = test system: HCT-15 colon
[2] = test system: HT29 colon
[3] = test system: SNB-75 CNS
[4] = test system: SNB-19 CNS
[5] = test system: U251 CNS
[6] = test system: PC-3 prostate
[7] = test system: SK-MEL-5 melanoma
[8] = test system: UACC-62 melanoma
[9] = test system: LOX IMVI melanoma
[10] = test system: SK-MEL-28 melanoma
[11] = test system: SK-MEL-2 melanoma
[12] = test system: EKVX NSCLC
[13] = test system: SN12C renal
[14] = test system: UO-31 renal
[15] = test system: TK-10 renal
[16] = test system: ACHN renal
[17] = test system: CAKI-1 renal
[18] = test system: A498 renal
[19] = test system: CCRF-CEM leukemia
[20] = test system: MOLT-4 leukemia

Measured: growth

O=S(=O)(Nc1ccccc1)C1CCCCC1
inactive: [1] 109% and 102% | [2] 99.1% and 99.6% | [3] 86.7% and 94.7% | [4] 101% and 107% | [5] 109% and 102% | [6] 92.6% and 105% | [7] 110% | [8] 92.6% and 105% | [9] 109% and 95.5% | [10] 110% and 108% | [11] 103% | [12] 104% and 97.2% | [13] 94.9% and 120% | [14] 77.2% and 88.3% | [15] 103% and 102% | [16] 110% and 103% | [17] 86.5% and 98.7% | [18] 104% and 95.9% | [19] 105% | [20] 83% and 92.4%

Cc1nn(-c2ccc(Cl)cc2)c2ncnc(N/N=C/c3ccccc3O)c12
-15.1% (active) and 35.9% (inactive): [3]
13.5% (inactive) and 5.47% (active): [17]
active: [7] -62.4% and -60.4% | [19] 6.41% and -2.4% | [20] 9.43% and 6.36%
38.1% (inactive) and 5.43% (active): [12]
35.1% (inactive) and 7.4% (active): [9]
35.2% (inactive) and -11.4% (active): [14]
13.5% (inactive) and -37.1% (active): [8]
inactive: [1] 31.9% and 27.1% | [2] 20.1% and 31.1% | [4] 29.6% and 23.7% | [5] 13% and 11.8% | [6] 41.6% and 28.1% | [10] 25.2% and 14.5% | [11] 12.3% and 36% | [15] 16.4% and 36.7% | [18] 78.5% and 69.6%
23.1% (inactive) and 4.76% (active): [13]
16.5% (inactive) and 5.9% (active): [16]

O=C(N/N=C/c1cccc2ccccc12)C1CC1
inactive: [1] 107% and 113% | [2] 102% and 110% | [3] 90.9% and 85% | [4] 98.8% and 95.1% | [5] 99.7% and 100% | [6] 100% and 102% | [7] 105% and 96.6% | [8] 92.3% and 99.8% | [9] 91.8% | [10] 111% and 104% | [11] 98.6% and 115% | [12] 72.5% and 53% | [13] 104% and 88.6% | [14] 90.1% and 102% | [15] 131% and 121% | [16] 127% and 110% | [17] 108% and 90% | [18] 102% | [19] 88.3% | [20] 67.1% and 113%

Cc1cc(O)c(C(C)C)cc1N
inactive: [1] 101% and 104% | [2] 101% and 116% | [3] 79% and 97% | [4] 117% | [5] 104% and 103% | [6] 106% and 98.4% | [7] 106% and 98.9% | [8] 97.5% and 111% | [9] 98.1% and 94.7% | [10] 113% and 111% | [11] 113% and 119% | [12] 95% and 104% | [13] 114% | [14] 78% and 95.5% | [15] 123% and 117% | [16] 93.3% and 100% | [17] 107% and 97.4% | [18] 92.3% and 89.7% | [19] 105% and 88.4% | [20] 95.2% and 103%

CN(C)c1ccc(C(Cc2ccc3ccccc3n2)Cc2ccc3ccccc3n2)cc1
2.9% (active) and 56.3% (inactive): [14]
inactive: [1] 51.1% and 78.8% | [3] 110% and 88.5% | [4] 61% and 89.3% | [5] 43.5% and 81.2% | [6] 16% and 61.5% | [7] 19.8% and 76.7% | [8] 44.5% and 73% | [9] 31.3% and 81.8% | [10] 74.9% and 92.8% | [11] 70% and 88.5% | [12] 49.2% and 72.9% | [13] 48.7% and 81.6% | [15] 74.1% and 121% | [16] 50.5% and 89.6% | [17] 26.1% and 74.9% | [18] 33.7% and 59.3% | [19] 41.7% and 67.4% | [20] 11.4% and 74.6%
0.736% (active) and 59.7% (inactive): [2]

CCN(CC)CCC(CNc1ccnc2cc(Cl)ccc12)c1ccc(OC)cc1 (stereo not given)
active: [10] -78.4% and -54.7% | [14] -5.93% and -3.07%
inactive: [1] 42.6% and 30.8% | [2] 26.4% and 14% | [3] 68.6% and 34.1% | [4] 98.5% and 92.2% | [5] 58.5% and 50.6% | [6] 66.5% and 62.2% | [7] 38.3% and 30.4% | [8] 45.3% and 51.9% | [9] 40.2% and 32.1% | [11] 101% and 61.7% | [12] 69.6% and 85.6% | [13] 71.4% and 60.8% | [15] 58.5% and 46.3% | [16] 37.5% and 33.3% | [17] 55.6% and 21.6% | [18] 38.2% and 28.7% | [19] 63.4% and 45.8% | [20] 52.3% and 52.5%

NC(=S)NN=C1CCC(C2CCCCC2)CC1 (stereo not given)
inactive: [1] 61.9% and 66.1% | [2] 90% and 79.7% | [3] 76.4% and 92.8% | [4] 96% and 102% | [5] 93.7% and 95.1% | [6] 89% and 74.1% | [7] 87.3% and 87.8% | [8] 79.6% and 88.3% | [9] 99.8% | [10] 91.5% and 110% | [11] 96% and 90.2% | [12] 78.9% and 82.6% | [13] 82.3% and 82.5% | [14] 69.3% and 45.9% | [15] 113% and 104% | [16] 100% and 98.8% | [17] 81.9% and 96.2% | [18] 88.2% | [19] 81.1% and 92% | [20] 81.4% and 73.3%

Cn1cc(-c2cc3c(Nc4ccc(CC(=O)Nc5cc(C(C)(C)C)on5)cc4)ncnc3[nH]2)cn1
14.3% (inactive) and 5.35% (active): [19]
active: [2] -8.17% and -11.7% | [3] -44.8% and -42.3% | [4] 2.07% and 3.84% | [5] 0.087% and -9.38% | [6] -21.4% and 1.57% | [7] -50.7% and 1.16% | [8] -77.9% and -80% | [9] 1.91% and 2.35% | [10] -20.2% and -18.4% | [11] -60.5% and -81% | [13] -10.9% and -7.98% | [14] -11.4% and 9.42% | [15] 0.328% and -17.2% | [16] -6.75% and 6.73% | [17] -10.5% and 7.18% | [18] -60.1% | [20] 9.74% and 5.37%
inactive: [1] 17.5% and 34.6%
6.89% (active) and 10.1% (inactive): [12]
